Bioassay records deposited in PubChem by National Center for Advancing Translational Sciences (NCATS).
TbPYK inhibitor – T. brucei pyruvate kinase inhibition; TbPYK enzyme, Kinase-Glo Plus ATP luminescence, 45 min; Potency, µM (doses to about 76.8 µM), for inactives: top-dose activity, negative = inhibition, actives largely listed as inhibitors; AID 624173; Q57TT1; actives 0.12% (n = 410,000); note: nearly all actives have a fitted effect of over 50% in size
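ADP (130 uM final) triggers the TbPYK reaction after compound addition; incubation is 45 min at room temperature. Kinase-Glo Plus is then added and luminescence imaged. Normalized data are fitted to concentration-effect curves.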
AMA1 RON2 block – disrupts binding of P. falciparum AMA1 to RON2; AlphaScreen AMA1-biotinylated RON2 peptide binding; Potency, µM (doses to about 58.2 µM), for inactives: at the top dose activity change, negative = inhibition, actives largely listed as inhibitors; actives 0.2% (n = 360,000); AID 720542;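 note: 0% = vehicle wells and -100% = peptide control; nearly all actives have a fitted effect of over 45% in size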
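AMA1 (3D7) with his tag at 25 nM final met compounds first, then biotinylated RON2 peptide at 25 nM; detection used donor plus acceptor beads, 10 µg/mL apiece, read by AlphaScreen after 30 min at room temperature.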
RE007 growth inh – less growth of the S. pombe RE007 Vpr strain; actives 0.21% (n = 360,000); Potency, µM (doses to about 92.2 µM), inactives show top-dose activity change, negative = less growth, actives largely listed as inhibitors; AID 651644; S. pombe RE007 Vpr strain, BacTiter-Glo ATP luminescence, 24 h; active = well fitted falling curve with a large enough effect; inconclusive = small, poorly fitted or top-dose-only effect; inactive = no such curve, though single readings can be large or run the other way; note: nearly all actives have a fitted effect of over 50% in size
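Fission yeast strain RE007, carrying one chromosomally integrated HIV-1 vpr copy, was seeded at OD 0.01 in PMG+AL medium with 23 nL pinned compound. After 24 h at 30 °C and 99% humidity, viability was read by BacTiter-Glo luminescence.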
LmPK inhibitor – blocks Leishmania mexicana pyruvate kinase activity | purified LmPK, Kinase-Glo ATP luminescence, 1 h | Potency, µM (highest dose often 57.5 µM), for the others: at the highest dose activity change, negative = inhibition, hits mostly inhibitors | actives 0.37% (n = 290,000) | AID 1721
Target sequence (Q27686 whole entry, looked up): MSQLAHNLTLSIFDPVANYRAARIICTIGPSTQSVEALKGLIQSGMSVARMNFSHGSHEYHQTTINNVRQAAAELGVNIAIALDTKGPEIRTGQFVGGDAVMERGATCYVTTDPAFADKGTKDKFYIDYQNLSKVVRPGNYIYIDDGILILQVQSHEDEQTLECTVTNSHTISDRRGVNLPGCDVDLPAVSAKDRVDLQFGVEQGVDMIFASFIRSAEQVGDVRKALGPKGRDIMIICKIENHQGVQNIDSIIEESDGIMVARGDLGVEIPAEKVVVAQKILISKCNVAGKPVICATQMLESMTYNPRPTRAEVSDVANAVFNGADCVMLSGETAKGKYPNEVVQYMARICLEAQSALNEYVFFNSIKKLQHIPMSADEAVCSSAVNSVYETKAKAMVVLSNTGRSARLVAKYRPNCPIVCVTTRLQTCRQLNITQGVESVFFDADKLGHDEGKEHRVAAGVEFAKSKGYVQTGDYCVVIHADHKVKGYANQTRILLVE
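Kinase-Glo luminescence read after 1 h RT reaction of 0.1 nM LmPK with 0.5 mM PEP and 0.1 mM ADP. Activity scaled between uninhibited and enzyme-free controls.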
Starred values were filed as active, the others as inactive; ? = inconclusive; · = not tested or not shown; [ ] = remark or other dose. An excerpt weighted towards active compounds, which were near 0.68% of everything screened. Unless noted, calls come from the whole dose curve; as a rule, active = well fitted curve in the direction sought with a large enough effect; inconclusive = small, poorly fitted or top-dose-only effect, or another doubt; inactive = no such curve, though single readings can be large; an effect the other way counts as inactive or inconclusive. Unless noted, % is set by controls: 0 for no effect and ±100 for the full control effect; potency is the fitted concentration of half-maximal effect.

SMILES | TbPYK inhibitor | AMA1 RON2 block | RE007 growth inh | LmPK inhibitor
O=C1CCCN1CC(O)CS(=O)(=O)Cc1ccc(Cl)cc1Cl (stereo not given) | 1% | 4% | 3% | 2%
CCN(Cc1nc2ccccc2c(=O)[nH]1)C(=O)C1CC(=O)N(c2cccc3ccccc23)C1 (stereo not given) | -3% | 113% | -11% | ·
COc1ccc(CC(=O)NCc2n[nH]c(=S)n2-c2ccccc2)cc1 | ? | 23% | -3% | -11%
Oc1c(Cl)cccc1Cc1cc(Cl)cc(Cl)c1O | -8% | -15% | 35µM* | ·
Cc1cccc(/C(N)=N/OC(=O)c2ccc3c(c2)OCO3)c1 | ? | -7%[11.6 µM] | 35µM* | 4.5µM*
c1ccc(-c2nnc(-c3ccccc3)o2)cc1 | 3% | 8% | ? | ?
CC(C)c1nc(SCC(=O)Nc2ccc3c(c2)OCO3)n[nH]1 | -2% | 0% | -10% | -1%
CCOC(=O)C1CCCN(C2CC(=O)N(c3cccc(C)c3)C2=O)C1 (stereo not given) | 4% | -4% | 25µM* | 1%
O=C1c2ccccc2C(=O)c2c(O)c(O)cc(O)c21 | -12% | -10% | ? | ·
N/C(=N/OC(=O)c1ccccc1Cl)c1nonc1N | ? | -19% | 28µM* | 1%[11.5 µM]
CC(=O)Nc1cc(=O)c2cccnc2[nH]1 | -4% | 14µM* | -12% | ·
N#CC(C#N)=c1ccc2c(c1)NC1(CCCCC1)N=2 | ? | 22µM* | ? | 14µM*
Cc1cc(C)c(NC(=O)/C=C\C(=O)O)c([N+](=O)[O-])c1 | -13% | 13% | 32µM* | 2%
COc1ccc(OC)c2c1C(=O)C(Cl)=C(Cl)C2=O | 2.8µM* | -2% | ? | -21%
COc1cc(C(=O)N2CCCCC2c2cc(C(=O)Nc3ccccc3Cl)no2)cc(OC)c1C (stereo not given) | 6% | -5% | 0% | ·
O=C(c1ccc2c3n(nc2c1)-c1ccccc1CO3)N1CCOCC1 | 18µM* | -4% | ? | 14µM*
CCNC(=S)NNC(=O)c1cc(-c2ccc(OCC)cc2)nc2ccccc12 | -17% | 44% | ? | -17%
CN(C(=O)CCNC(=O)Cn1cnc2ccccc2c1=O)c1ccc(F)cc1 | 3% | -5% | -5% | 0%
CCCNC(=O)CSc1nnc(NC(=O)C2CC(=O)N(c3ccccc3OC)C2)s1 (stereo not given) | ? | 29% | -13% | ·
Nc1cccc(-c2nc3ccccc3s2)c1 | -13% | -24% | ? | 14µM*
COc1ccc(CSCCc2n[nH]c(=S)n2-c2ccccc2)cc1 | 3.2µM* | 81% | 12% | -3%
Cc1nonc1C(=O)N/N=C/c1ccc(O)c(O)c1 | ? | 1% | ? | 13µM*
CCOC(=O)C1=C(C)N(c2ccc(OC)cc2)C(=O)/C1=C\c1ccc(O)c(OCC)c1 | -25% | -8% | -2% | 32µM*
Cc1ccc2c(c1)COc1c3ccc(C(=O)N4CCCCC4)cc3nn1-2 | -12% | -5% | -21% | -25%
Cc1cc(N(C)C)ccc1N=Nc1ccc2ncccc2c1 | -6% | 11µM* | · | -20%
SMILES | TbPYK inhibitor | AMA1 RON2 block | RE007 growth inh | LmPK inhibitor
COc1ccccc1CNC(=O)CCC(=O)N1CCOc2ccc(C)cc21 | 0% | 1% | 17% | -2%
O=C(O)CCSc1ccccn1 | -15% | 0% | -17% | 0%
Clc1cccc(-c2nnc(-c3ccccc3)o2)c1 | -10% | 6% | 20µM* | 25µM*
Cc1ccc(S(=O)(=O)SC/C=C/CSS(=O)(=O)c2ccc(C)cc2)cc1 | ? | 22% | ? | ·
O=C(CCn1c(=O)oc2ccccc21)N1CCOCC1 | 0% | 7% | -2% | 5%
COc1cccc(-n2c(Cn3nc(C(F)F)cc3C(F)F)n[nH]c2=S)c1 | ? | 5% | -7% | -5%
Cc1ccc(-n2sc3ccccc3c2=O)cc1 | 7.9µM* | 19% | 6.3µM* | 20µM*
C[C@@H](CO)NC(=O)c1ccc2c3n(nc2c1)-c1ccccc1CO3 | ? | 4% | -17% | 14µM*
Cc1nc2ccccc2c(=O)n1/N=C/c1ccc(C(C)C)cc1 | -1% | 4% | 10% | -7%
O=C1c2sc3nc4n(c(=O)c3c2CCC1Br)CCCCC4 (stereo not given) | ? | 6% | 2% | 28µM*
COc1cccc(N2CCN(Cc3ccco3)CC2)c1 | 23% | -1% | -21% | -5%
Cc1ccc(OCc2n[nH]c(=S)n2-c2ccccc2)cc1C | ? | 92% | 1% | ?
C(=N\c1nc2ccccc2n1CCN1CCCCC1)/c1cccs1 | -1% | -20% | -3% | -2%
